Reference: PubChem BioAssay (NCI)
About 83,000 compounds went through this panel and 20% of them were active in at least one assay; those are over-represented in the sample as a whole.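 Percent growth is the endpoint: 0 to 100 indicates growth inhibition (40 means 60% inhibition), 0 means no net growth, and negative values indicate cell death.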 Unmarked numbers belong to inactive results. The source made the active and inactive calls. Rule for the calls: active = growth percent below 10; inactive = the rest.

Assays:
Assay in all cases: NCI-60 one-dose screen, 48 h (100 = growth as untreated, 0 = no growth, -100 = all killed)
Conditions in all cases: 10 µM unless noted
NCI-H23 lung = tested on: NCI-H23 lung
NCI-H322M lung = tested on: NCI-H322M lung
HOP-62 NSCLC = tested on: HOP-62 NSCLC
NCI-H460 lung = tested on: NCI-H460 lung
HOP-92 NSCLC = tested on: HOP-92 NSCLC
NCI-H522 lung = tested on: NCI-H522 lung
A549/ATCC NSCLC = tested on: A549/ATCC NSCLC
786-0 renal = tested on: 786-0 renal
COLO 205 colon = tested on: COLO 205 colon
DU-145 prostate = tested on: DU-145 prostate
K-562 leukemia = tested on: K-562 leukemia
MALME-3M melanoma = tested on: MALME-3M melanoma
MDA-MB-231 breast = tested on: MDA-MB-231 breast
RXF 393 renal = tested on: RXF 393 renal
SF-268 CNS = tested on: SF-268 CNS
SF-295 CNS = tested on: SF-295 CNS
SF-539 CNS = tested on: SF-539 CNS
UACC-257 melanoma = tested on: UACC-257 melanoma
M14 melanoma = tested on: M14 melanoma
NCI-H226 lung = tested on: NCI-H226 lung

SMILES | growth (NCI-H23 lung) | growth (NCI-H322M lung) | growth (HOP-62 NSCLC) | growth (NCI-H460 lung) | growth (HOP-92 NSCLC) | growth (NCI-H522 lung) | growth (A549/ATCC NSCLC) | growth (786-0 renal) | growth (COLO 205 colon) | growth (DU-145 prostate) | growth (K-562 leukemia) | growth (MALME-3M melanoma) | growth (MDA-MB-231 breast) | growth (RXF 393 renal) | growth (SF-268 CNS) | growth (SF-295 CNS) | growth (SF-539 CNS) | growth (UACC-257 melanoma) | growth (M14 melanoma) | growth (NCI-H226 lung)
O=[N+]([O-])c1ccc(N2CCN(Cc3ccccc3)CC2)c2c1no[n+]2[O-] | 13% | 69.7% | -31.7% (active) | -70.8% (active) | 25.6% | -74.1% (active) | -40.2% (active) | -4.19% (active) | -88.2% (active) | 26.8% | -43.5% (active) | 13.5% | -3.1% (active) | -5.34% (active) | -1.56% (active) | 6.45% (active) | 0.0788% (active) | 55.9% | 30.3% | 
CC(C)(C)c1ccc(O)c(Br)c1 | 93.6% | 101% | 107% | 95.6% | 98.2% | 119% | 107% | 100% | 105% | 105% | 120% | 99.8% | 104% | 91.2% | 95.5% | 95.8% | 102% | 111% |  | 
O=C(Nc1ccc(Cl)c(Cl)c1)OCc1ccco1 | 58.5% | 56.6% | 49.3% | 26.4% | 58.9% | 5.5% (active) | 34.9% | 57.5% | 64.8% | 54.8% | 15.8% | 68.6% | 52.2% | 56% | 47.8% | 31.6% | 41.8% | 62.6% | 44.9% | 
COc1ccc2c(c1OC)OCC(CN(C)C)C2=O (stereo unspecified) | 104% | 111% | 100% | 122% | 52.1% | -81% (active) | 98.9% | 92.7% | -75.2% (active) | 91.9% | -100% (active) | 71.5% | 96.7% | 98% | 110% | 96.2% | 97.1% | 99.1% | 98.5% | 
O=C1C(=O)c2cc([N+](=O)[O-])ccc2-c2ccccc21 | -71.8% (active) | 96.9% | -93.3% (active) | 16.4% |  |  | -52.2% (active) | -96.7% (active) | -56.9% (active) | -99.2% (active) | -9.39% (active) | -82.7% (active) | -50.6% (active) | -97.2% (active) | -84.4% (active) | -82.2% (active) | -93% (active) | -94.5% (active) | -90.2% (active) | -98.7% (active)
O=[N+]([O-])c1ccc2c(c1)Cc1ccccc1-2 | 99.9% | 106% | 94.8% | 99.9% |  |  | 94.8% | 91% | 116% | 97.7% | 94.5% | 95.7% | 102% | 109% | 95.9% | 100% | 100% | 97.2% | 106% | 108%
Cc1ccccc1N=C(N)Nc1ccccc1C (tested in a mixture with another compound) | 94.8% | 99.4% | 84.7% | 76.1% | 76.5% | 4.48% (active) | 74.4% | 73.9% | 85.5% | 84.3% | 85.8% | 102% | 68.5% | 94.7% | 72.2% | 104% | 72.4% | 97.5% |  | 
Oc1ccc2ccccc2c1N=Nc1ccccn1 | 42.6% | 47.8% | 30.1% | 17.4% |  |  | 53.5% | 7.32% (active) | 15.9% | 50.2% | 15.2% | 59.7% | 36.3% | 38.3% | 36% | 26.8% | 15.7% | 17.6% | 15.6% | 19.1%
Nc1ccc(C(=O)/C=C/c2ccccc2)cc1 | 96.5% | 90.8% |  | 100% | 88.3% | 80.8% | 91.5% | 86.2% |  | 62.1% | 14.3% | 93.9% | 98.2% | 104% | 85.8% | 101% | 102% | 108% |  | 105%
CCCCCC/C=C1\CCC(CN2CCCC2)C1=O (stereo unspecified) | 99.9% | 106% |  | 102% | 90.5% | 93.5% | 93% | 77.4% |  | 107% | 57.3% | 119% | 102% | 95.6% | 102% | 111% | 114% | 92.1% | 93.3% | 95.5%
S=C(SSC(=S)N1CCOCC1)N1CCOCC1 | 48.9% | 116% | 104% | 2.9% (active) | 122% | -50.2% (active) | 57.2% | 103% | 28.6% | 109% | 56.2% | 101% | 104% | 102% | 101% | 107% | 96.4% | 64% |  | 
CN(C)c1ccc(/C=C/c2nccc3ccccc23)cc1 | 81.9% |  | 87.9% | 74.3% | 68.2% |  | 85.6% | 103% | 91.4% | 101% | 92.8% | 110% | 51.3% | 102% | 97.2% | 79.1% | 99% |  | 88.8% | 71.6%
O=C1C=CC(O)=CC1=P(c1ccccc1)(c1ccccc1)c1ccccc1 | 94.6% | 83.3% | 99.7% | 73.6% |  | 81.8% |  | 87.9% | 105% | 114% | 88.8% | 59.5% | 81.3% |  | 100% | 107% | 86.9% |  | 100% | 88.8%
Cc1ccc(N2C(=O)C=CC2=O)cc1 | 106% |  | 107% |  | 82.9% | 74.8% | 92% | 99.1% | 83.6% | 119% | 0.664% (active) |  | 97.6% | 99.7% | 106% | 115% | 112% | 103% |  | 90.9%
CCCCCCCCCCCC1N=C(N)N=C(N)N1c1cccc(Br)c1 (stereo unspecified) | 6.58% (active) | 54.4% | -8.64% (active) | -58.4% (active) |  |  | 21.7% | 4.98% (active) | -77.3% (active) | 17.7% | -20.1% (active) | 76% | -48.1% (active) | -32.1% (active) | 8.27% (active) | 18.9% | 12% | 61.3% | 11.4% | 39.1%
COc1cc(-c2ccc(-[n+]3nc(-c4ccc([N+](=O)[O-])cc4)nn3-c3ccc([N+](=O)[O-])cc3)c(OC)c2)ccc1-[n+]1nc(-c2ccc([N+](=O)[O-])cc2)nn1-c1ccc([N+](=O)[O-])cc1 | 26.1% | 44.3% | -59.7% (active) | 3.02% (active) |  |  |  | 0.457% (active) | -69% (active) | -32.7% (active) | 3.89% (active) | -44.6% (active) | 51.4% | -39.9% (active) | -33.9% (active) | -30.7% (active) | -66.4% (active) | -42.5% (active) | 58.3% | -32.5% (active)
Cc1ccc(/C=C2\CNC/C(=C\c3ccc(C)cc3)C2=O)cc1 | 2.76% (active) | 22.9% | 4.5% (active) | -47.1% (active) | 11% | -54% (active) | -53.7% (active) | -71.5% (active) | -70.5% (active) | -87.5% (active) | -28.5% (active) | 29.4% | -15.9% (active) | -57.4% (active) | -8.61% (active) | -5.11% (active) | -64.5% (active) | -21.1% (active) |  | 
O=C(O)c1cc2c(s1)C(=O)c1sccc1C2=O | -41.9% (active) | 85.9% | -89% (active) | 104% | 54.4% | -63.4% (active) | 28.7% | 93.2% | 104% | -100% (active) | -1.53% (active) | -98.9% (active) | 75% | 34.2% | 45.2% | 57.4% | -66.1% (active) | 48.3% | -96.3% (active) | 
